Experimental data: PubChem BioAssay (NCATS)
Values joined by “and” are separate entries in the source; they are usually repeats but may differ in a detail not shown here. Identical values can stand only once. Records with an inconclusive call do not appear. Active and inactive are the calls of the source. The call rests on the fitted dose curve; in most records, active means well fitted inhibition curve with a large enough effect; inconclusive means small, poorly fitted or top-dose-only effect; inactive means flat fitted curve, though single readings scatter.

Assay: P-glycoprotein substrates identified in KB-8-5-11 adenocarcinoma cell line, qHTS therapeutic library screen (AID 1346987); further: nearly all actives have a fitted effect of over 65% in size
Settings: KB-8-5-11 (P-gp overexpressing) viability, CellTiter-Glo, 72 h; series mostly up to 44.5 µM; activity change, negative = cytotoxicity: at the top concentration
Summary of the method: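 KB-8-5-11: colchicine-selected sub-line of KB-3-1 over-expressing P-gp; assay medium lacked colchicine. 72 h drug exposure at 37 degree C, CellTiter-Glo.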
On the % scale 0 is the no-effect control and ±100 the full control effect; potency means the concentration at half of the fitted maximal effect.

SMILES	activity change, negative = cytotoxicity	Potency	outcome
CN(C)C(=O)NC1CCC(CCN2CCN(c3cccc(Cl)c3Cl)CC2)CC1 (centres undefined)	-11.3% [at 9.29 µM] (inactive)	–	–
COc1ccc([C@H]2CNC(=O)C2)cc1OC1CCCC1	-0.254% (inactive)	–	–
CC(C)(C)NS(=O)(=O)c1cncc(-c2cc(F)c3nc(N)nn3c2)c1	6.93% (inactive)	–	–
CC(C)CCC1(O)C(=O)C(C)(C)C(O[C@@H]2O[C@H](CO)[C@@H](O)[C@H](O)[C@H]2O)C(C)(C)C1O (some centres undefined)	-4.18% [at 17.3 µM] (inactive)	–	–
CN1CCN(c2ccc(C(=O)Nc3n[nH]c4ccc(Cc5cc(F)cc(F)c5)cc34)c(NC3CCOCC3)c2)CC1	–	16.4 µM (active) and 13 µM (active)	–
Cc1nc2sc(C(=O)NCc3ccncc3)c(N)c2c(C)c1Cl	-28.6% (inactive)	–	–
CC1CCN(C(=O)CC#N)CC1N(C)c1ncnc2[nH]ccc12 (centres undefined)	–	–	inactive
CN(C)CCCCC(=O)Nc1ccc(NC(=S)NC(=O)c2ccc(C(C)(C)C)cc2)cc1	–	13 µM (active)	–
C(#Cc1nc2ncccc2nc1OCCN1CCCC1)c1ccccc1	–	6.51 µM (active)	–
CC(C)(C)Nc1nc2cc(Cl)c(Cl)cc2nc1S(C)(=O)=O	–	14.6 µM (active)	–
CN1CCN(C2CCC(n3cc(-c4ccc(Oc5ccccc5)cc4)c4c(N)ncnc43)CC2)CC1 (centres undefined)	–	5.8 µM (active)	–
O=C(/C=C\n1cnc(-c2cc(C(F)(F)F)cc(C(F)(F)F)c2)n1)N1CC(F)(F)C1	–	0.461 µM (active)	–
Cc1cc(Nc2ccc(NC(=O)c3ccc(Nc4ccnc5ccccc45)cc3)cc2)nc(N)n1	-46.3% (inactive)	–	–
COC1CC(O[C@H]2CC[C@@]3(C)C(CCC4C3[C@H](OC(C)=O)[C@@H](OC(=O)/C=C/c3ccccc3)[C@]3(C)C(C(C)=O)CC[C@]43O)C2)OC(C)C1OC1CC(OC)C(OC2CC(OC)C(OC3OC(C)C(OC4OC(CO)C(O)C(O)C4O)C(OC)C3O)C(C)O2)C(C)O1 (some centres undefined)	-0.0477% [at 9.29 µM] (inactive)	–	–
